This note sets out measurements from PubChem BioAssay (NCI).

Molecules are shown by their SMILES. About 83,000 compounds went through this panel and 20% of them were active in at least one assay; those are over-represented in the sample as a whole.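 Activity criterion: percent growth below 10, measured after cells in 96-well plates were exposed to a single compound concentration for 48 hours.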 Unmarked numbers belong to inactive results. The source made the active and inactive calls.

Some test systems named below: SR leukemia; RPMI-8226 leukemia; OVCAR-8 ovarian; OVCAR-5 ovarian; OVCAR-4 ovarian; SK-OV-3 ovarian; IGROV1 ovarian; OVCAR-3 ovarian; HS 578T breast; NCI/ADR-RES ovarian; T-47D breast; BT-549 breast; MDA-MB-435 melanoma; SW-620 colon; MCF7 breast; HCT-116 colon; HCC-2998 colon; KM12 colon.
What all share (assay): NCI-60 one-dose screen, 48 h (100 = growth as untreated, 0 = no growth, -100 = all killed)
Details in all cases: 10 µM unless noted

In the case of `COc1ccc(/C=C2\CCCC3=C2N=C2SC=NN2C3c2ccc(OC)c(OC)c2)cc1OC` (centres undefined), the growth is 34.3% in the assay on SR leukemia; -14.8% (active) in the assay with RPMI-8226 leukemia; 9.01% (active) in the assay with OVCAR-8 ovarian; 59.7% in the assay with OVCAR-5 ovarian; 49.1% in the assay on OVCAR-4 ovarian; 81.9% in the assay with SK-OV-3 ovarian. The growth is 47.8% in the assay with IGROV1 ovarian; 37.8% in the assay with OVCAR-3 ovarian; 86.4% in the assay on HS 578T breast; 21.4% in the assay with NCI/ADR-RES ovarian; 52.5% in the assay with T-47D breast; 38.5% in the assay on BT-549 breast. The growth with MDA-MB-435 melanoma was 18.2%; in the assay with SW-620 colon, 29.7%; in the assay on MCF7 breast, 22.6%; with HCT-116 colon, 8.93% (active); in the assay with HCC-2998 colon it was 57.1%; in the assay on KM12 colon, 28.2%.

`CCCCCCCCCCC1OC(C)CC(C)O1` (centres undefined): the growth is 71.6% in the assay on SR leukemia; 99.6% in the assay on RPMI-8226 leukemia; 99.5% in the assay on OVCAR-8 ovarian; 99.2% in the assay on OVCAR-5 ovarian; 111% with OVCAR-4 ovarian; 103% in the assay with SK-OV-3 ovarian. For the same compound, the growth with IGROV1 ovarian was 109%; in the assay on OVCAR-3 ovarian, 98.3%; in the assay on HS 578T breast, 101%; with NCI/ADR-RES ovarian, 105%; in the assay with T-47D breast it was 88.7%; with BT-549 breast it was 101%. The growth in the assay with MDA-MB-435 melanoma is 107%; in the assay with SW-620 colon, 103%; with MCF7 breast it was 98.6%; in the assay on HCT-116 colon, 97.3%; in the assay with HCC-2998 colon it was 101%; with KM12 colon, 103%.

In the case of `O=C1/C(=C\c2cn(-c3nc(N4CCOCC4)nc(N4CCOCC4)n3)c3ccccc23)c2ccccc2N1c1c(Cl)cccc1Cl`, the growth with SR leukemia is 27.4%; in the assay with RPMI-8226 leukemia, 60.1%; with OVCAR-8 ovarian, 76.1%; in the assay on OVCAR-5 ovarian, 52.1%; in the assay with OVCAR-4 ovarian it was 65.1%; in the assay on SK-OV-3 ovarian, 7.66% (active). Besides, the growth with IGROV1 ovarian is 36.2%; with OVCAR-3 ovarian it was 69.6%; with HS 578T breast, 27.9%; in the assay on NCI/ADR-RES ovarian, 72.4%; with T-47D breast, 45.5%; in the assay with BT-549 breast it was 39.1%. Besides, the growth with MDA-MB-435 melanoma was 83.5%; in the assay with SW-620 colon, 84.5%; with MCF7 breast, 50.6%; with HCT-116 colon, 71.6%; in the assay on HCC-2998 colon, 75.5%; in the assay with KM12 colon it was 88.5%.

With `CCCCCCCCCCN1CC2CCCCC2C1` (centres undefined), the growth in the assay on SR leukemia was 12.9%; in the assay with RPMI-8226 leukemia, 51.6%; with OVCAR-8 ovarian, 94%; with OVCAR-5 ovarian, 66.2%; with OVCAR-4 ovarian it was 49.1%; in the assay with SK-OV-3 ovarian it was 83.8%. In addition, the growth in the assay on IGROV1 ovarian was 90%; in the assay with OVCAR-3 ovarian it was 77.9%; in the assay on HS 578T breast, 84.4%; in the assay on NCI/ADR-RES ovarian it was 83.8%; in the assay on T-47D breast, 56.7%; in the assay with BT-549 breast, 69%. In addition, the growth is 91.3% with MDA-MB-435 melanoma; 74.2% in the assay on SW-620 colon; 65% with MCF7 breast; 53.6% in the assay on HCT-116 colon; 82.9% in the assay with HCC-2998 colon; 65.3% in the assay with KM12 colon.

Consider `Cc1ccc(NC(=O)CCl)cc1Cl`, for which the growth in the assay with SR leukemia is 51.9%; in the assay with RPMI-8226 leukemia, 91%; in the assay on OVCAR-8 ovarian, 92.9%; in the assay on OVCAR-5 ovarian, 108%; in the assay with OVCAR-4 ovarian it was 89.2%; in the assay on SK-OV-3 ovarian, 102%. The growth in the assay with IGROV1 ovarian was 63.8%; with OVCAR-3 ovarian, 114%; in the assay with HS 578T breast, 93.8%; in the assay with NCI/ADR-RES ovarian, 107%; in the assay on T-47D breast, 90.2%; with BT-549 breast it was 76.7%. Further, the growth was 90.9% in the assay with MDA-MB-435 melanoma; 95.5% in the assay on SW-620 colon; 87.5% with MCF7 breast; 106% in the assay on HCT-116 colon; 115% with HCC-2998 colon; 111% with KM12 colon.

In the case of `N/C(=N\O)c1ccncc1`, the growth was 108% in the assay with SR leukemia; 110% in the assay on RPMI-8226 leukemia; 102% with OVCAR-8 ovarian; 102% with OVCAR-5 ovarian; 103% in the assay with OVCAR-4 ovarian; 106% in the assay on SK-OV-3 ovarian. In addition, the growth was 105% in the assay with IGROV1 ovarian; 105% with OVCAR-3 ovarian; 110% in the assay with HS 578T breast; 102% with NCI/ADR-RES ovarian; 102% in the assay with T-47D breast; 98.3% in the assay on BT-549 breast. For the same compound, the growth with MDA-MB-435 melanoma is 100%; with SW-620 colon, 105%; in the assay with MCF7 breast, 97.2%; in the assay on HCT-116 colon it was 102%; in the assay with HCC-2998 colon it was 95.8%; with KM12 colon, 102%.

For `CC(=O)OC1CC2C3CCC4C[C@@H](NC(=O)C=C(C)C)CC[C@]4(C)C3CC[C@]2(C)[C@H]1C(C)N(C)C` (some centres undefined), the growth in the assay on SR leukemia was -21% (active); in the assay with RPMI-8226 leukemia, 13.9%; with OVCAR-8 ovarian it was 45.1%; with OVCAR-5 ovarian, 58.9%; in the assay on OVCAR-4 ovarian it was -8.18% (active); in the assay with SK-OV-3 ovarian, 25.8%. Further, the growth is 33.6% with IGROV1 ovarian; -4.96% (active) in the assay on OVCAR-3 ovarian; 0.863% (active) with HS 578T breast; 41.7% with NCI/ADR-RES ovarian; -22.3% (active) with T-47D breast; 22.5% in the assay with BT-549 breast. In addition, the growth is -45.4% (active) with MDA-MB-435 melanoma; -72.5% (active) with SW-620 colon; 1.95% (active) in the assay on MCF7 breast; -70.4% (active) in the assay with HCT-116 colon; -51.9% (active) in the assay on HCC-2998 colon; 1.6% (active) in the assay with KM12 colon.

In the case of `COc1cc2ncnc(-n3ncc4cc(NC(=O)Nc5ccc(Cl)c(Cl)c5)ccc43)c2cc1OC`, the growth with SR leukemia was 9.64% (active); with RPMI-8226 leukemia it was -0.257% (active); in the assay on OVCAR-8 ovarian, 2.71% (active); with OVCAR-5 ovarian, -33.1% (active); in the assay with OVCAR-4 ovarian, -32.3% (active); in the assay on SK-OV-3 ovarian, -24.9% (active). Further, the growth with IGROV1 ovarian was -58.3% (active); in the assay on OVCAR-3 ovarian, -65.5% (active); in the assay on HS 578T breast, -5% (active); with NCI/ADR-RES ovarian, -30.7% (active); in the assay with T-47D breast, -0.727% (active); in the assay with BT-549 breast, -26.9% (active). Besides, the growth in the assay with MDA-MB-435 melanoma is -31.1% (active); with SW-620 colon it was -32.4% (active); in the assay on MCF7 breast, -34.8% (active); with HCT-116 colon, 23.9%; with HCC-2998 colon it was 15.4%; in the assay on KM12 colon, 0.483% (active).
